Assay results published in PubChem BioAssay (Tox21).
Inconclusive results are not listed. Unmarked numbers belong to inactive results. Calls of active or inactive are those of the source. Calls come from the whole dose curve; as a rule, active = well fitted activation curve with a large enough effect in the repeat runs; inconclusive = weak or mixed curves; inactive = flat fitted curve, though single readings scatter.

Assay: A CellTox Green Cytotoxicity Assay to monitor cytotoxicity in HepG2 cells - 16 hour (AID 1224876); note: nearly all actives have a fitted effect of over 45% in size
Details: CellTox Green fluorescence; series mostly up to 76.8 µM; cytotoxicity increase: at the top concentration
Summary of the method: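 Measurements at 0, 8, 16, 24, 32 and 40 h of treatment captured CellTox Green fluorescence in HepG2 cells that had been co-plated with reagent and preincubated 5 h at 37 C/5% CO2.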
% is set by controls: 0 for no effect and ±100 for the full control effect; potency is the fitted concentration of half-maximal effect.

SMILES | cytotoxicity increase | Potency
Brc1c2ccccc2cc2ccccc12 | -1.72% | –
C[C@H](CCC(=O)O)[C@H]1CC[C@H]2[C@@H]3CC[C@@H]4C[C@H](O)CC[C@]4(C)[C@H]3C[C@H](O)[C@]12C | 22.3% | –
CCCCOC(=O)CCCCCCCC(=O)OCCCC | -2.28% | –
CCN(CC)c1ccc(C(=C2C=CC(=[N+](CC)CC)C=C2)c2cc(S(=O)(=O)O)ccc2S(=O)(=O)[O-])cc1 | -15.1% [at 35.3 µM] | –
O[C@@H](COc1cccc2ncccc12)CN1CCN(C2c3ccccc3[C@@H]3[C@H](c4ccccc42)C3(F)F)CC1 (stereo partly specified) | -1.84% [at 35.3 µM] | –
O=[N+]([O-])c1ccc(NCCO)c(OCCO)c1 | 1.07% | –
O=C(O)c1nc(Cl)c(Cl)c(Cl)c1Cl | -1.79% | –
O=C(O)C1(C(=O)O)CCC1.[NH2-].[NH2-].[Pt+2] | -61.9% [at 35.3 µM] | –
CCCCCCCCCCCCCCOS(=O)(=O)O | – | 34.7 µM (active)
O=C1C(O)=C(O)C(=O)C(O)=C1O | -20% [at 35.3 µM] | –
C=CC(=O)OCCOCCOCCOCCOC(=O)C=C | – | inactive
CNCCCN1c2ccccc2CCc2ccccc21 | – | 26.8 µM (active)
C/C=C(/C(=C/C)c1ccc(OC(C)=O)cc1)c1ccc(OC(C)=O)cc1 | -0.0788% [at 35.3 µM] | –
NCC(=O)CCC(=O)O | -4.03% [at 35.3 µM] | –
O=C(Nc1ccccc1)c1ccccc1O | 9.34% | –
CCC(C)O (stereo unspecified) | 1.63% | –
O=[N+]([O-])c1cccc(S(=O)(=O)O)c1 | 0.704% | –
CN(C)CCN(Cc1ccccc1)c1ccccn1 | 0.22% [at 35.3 µM] | –
CCNc1cc(O)ccc1C | -0.127% | –
Nc1cc(C(=O)O)c(O)c(S(=O)(=O)O)c1 | -1.45% | –
C=C1C(=C/C=C2\CCC[C@]3(C)[C@@H]([C@H](C)/C=C/[C@@H](O)C4CC4)CC[C@@H]23)C[C@@H](O)C[C@@H]1O | 2.06% [at 35.3 µM] | –
